{
  "source": "the supplement of paper PMC10849652",
  "note": "Of roughly 8,800 targets only a part is listed; those with a hit were picked by preference. About 0.5% of all pairs of compound and target were hits.",
  "data": [
    {"compound": "CC1=C(C=C(C=C1)NC(=O)C2=CC(=CC=C2)N(C)C)NC(=O)C3=CC=C(C=C3)O", "experiment": "log2 fold change, soluble protein after heating vs DMSO (PISA); higher = thermal stabilisation; K562 lysate, 10 uM; active = over 0.2 and 3.5 SD of the protein, either way, in both replicates (recomputed)", "in_short": "(§1)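 Log-two fold change in thermal stability relative to solvent controls is reported from duplicates. For each sample, crude K562 extract from dounce-homogenised pellets in PBS pH 7.4 with 1 mM MgCl2, at 1 mg/mL protein, was treated with 10 μM compound for 30 min. Aliquots heated for 3 min across 48°C-58°C were pooled, brought to 0.5% NP-40 at 4°C and cleared at 21,000xg for 90 min. The supernatant was quantified by TMTpro 16plex LC-MS/MS with channel sums equalised.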", "values": [
      {"target": "SERPINI1 (UniProt Q99574)", "sequence (Q99574 whole entry, looked up)": "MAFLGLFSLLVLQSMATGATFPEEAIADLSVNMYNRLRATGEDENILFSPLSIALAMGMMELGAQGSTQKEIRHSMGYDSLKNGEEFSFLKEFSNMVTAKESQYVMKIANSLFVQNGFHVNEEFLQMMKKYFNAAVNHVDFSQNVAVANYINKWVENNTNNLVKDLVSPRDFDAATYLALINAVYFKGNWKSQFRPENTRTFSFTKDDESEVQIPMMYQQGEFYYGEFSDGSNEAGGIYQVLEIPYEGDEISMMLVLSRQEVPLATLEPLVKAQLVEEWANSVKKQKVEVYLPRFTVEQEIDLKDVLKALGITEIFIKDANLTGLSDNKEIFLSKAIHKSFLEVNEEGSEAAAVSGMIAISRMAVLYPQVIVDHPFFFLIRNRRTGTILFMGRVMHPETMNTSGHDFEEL", "log2 fold change": "-0.028 (inactive)"},
      {"target": "SASS6 (UniProt Q6UVJ0)", "sequence (Q6UVJ0 whole entry, looked up)": "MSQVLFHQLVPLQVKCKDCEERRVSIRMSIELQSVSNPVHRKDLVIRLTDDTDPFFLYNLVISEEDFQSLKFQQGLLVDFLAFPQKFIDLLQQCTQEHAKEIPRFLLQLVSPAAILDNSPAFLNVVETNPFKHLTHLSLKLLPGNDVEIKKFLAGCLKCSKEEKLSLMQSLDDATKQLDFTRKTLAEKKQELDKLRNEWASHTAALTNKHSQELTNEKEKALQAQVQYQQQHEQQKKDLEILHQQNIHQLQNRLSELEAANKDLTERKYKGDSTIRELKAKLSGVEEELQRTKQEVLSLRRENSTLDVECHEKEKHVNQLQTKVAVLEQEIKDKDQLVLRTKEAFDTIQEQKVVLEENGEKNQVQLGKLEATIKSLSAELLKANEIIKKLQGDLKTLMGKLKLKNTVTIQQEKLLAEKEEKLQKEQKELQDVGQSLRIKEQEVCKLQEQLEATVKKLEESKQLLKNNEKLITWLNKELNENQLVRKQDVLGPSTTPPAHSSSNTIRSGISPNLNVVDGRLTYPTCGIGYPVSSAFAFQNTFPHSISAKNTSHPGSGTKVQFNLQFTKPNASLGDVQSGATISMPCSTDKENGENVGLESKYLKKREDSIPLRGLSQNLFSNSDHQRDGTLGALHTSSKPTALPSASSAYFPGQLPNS", "log2 fold change": "0.001 (inactive)"},
      {"target": "RPS6KB1 (UniProt P23443)", "sequence (P23443 whole entry, looked up)": "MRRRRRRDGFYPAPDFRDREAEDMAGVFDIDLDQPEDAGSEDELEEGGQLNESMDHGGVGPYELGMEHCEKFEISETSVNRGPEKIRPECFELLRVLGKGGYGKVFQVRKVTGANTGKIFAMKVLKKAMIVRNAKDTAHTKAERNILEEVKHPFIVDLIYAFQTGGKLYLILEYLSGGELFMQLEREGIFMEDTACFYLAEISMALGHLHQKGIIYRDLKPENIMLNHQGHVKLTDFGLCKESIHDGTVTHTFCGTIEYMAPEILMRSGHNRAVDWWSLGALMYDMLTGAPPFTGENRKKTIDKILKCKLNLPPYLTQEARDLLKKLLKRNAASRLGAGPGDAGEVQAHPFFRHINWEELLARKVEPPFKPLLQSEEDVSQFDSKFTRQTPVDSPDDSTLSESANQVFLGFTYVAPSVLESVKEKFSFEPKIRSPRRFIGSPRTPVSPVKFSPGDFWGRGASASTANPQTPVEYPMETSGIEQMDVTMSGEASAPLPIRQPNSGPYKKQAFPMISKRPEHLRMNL", "log2 fold change": "-0.01 (inactive)"},
      {"target": "SAMHD1 (UniProt Q9Y3Z3)", "log2 fold change": "0.067 (inactive)"},
      {"target": "S100A11 (UniProt P31949)", "sequence (P31949 whole entry, looked up)": "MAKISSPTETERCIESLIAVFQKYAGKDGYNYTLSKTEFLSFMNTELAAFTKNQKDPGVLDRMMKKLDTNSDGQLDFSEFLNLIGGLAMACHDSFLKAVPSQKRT", "log2 fold change": "0.028 (inactive)"},
      {"target": "RTN4IP1 (UniProt Q8WWV3)", "sequence (Q8WWV3 whole entry, looked up)": "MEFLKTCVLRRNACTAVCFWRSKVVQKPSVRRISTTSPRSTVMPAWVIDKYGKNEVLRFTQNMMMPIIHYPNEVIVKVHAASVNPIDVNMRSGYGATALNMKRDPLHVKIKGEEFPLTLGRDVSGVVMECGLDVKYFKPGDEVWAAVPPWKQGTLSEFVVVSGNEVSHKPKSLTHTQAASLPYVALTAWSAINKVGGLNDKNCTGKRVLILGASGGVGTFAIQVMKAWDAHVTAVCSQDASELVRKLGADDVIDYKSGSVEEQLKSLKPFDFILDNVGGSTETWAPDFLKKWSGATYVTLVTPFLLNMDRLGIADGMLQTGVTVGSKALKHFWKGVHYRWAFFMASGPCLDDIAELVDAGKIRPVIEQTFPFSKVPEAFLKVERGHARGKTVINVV", "log2 fold change": "-0.015 (inactive)"},
      {"target": "RIOK3 (UniProt O14730)", "log2 fold change": "0.011 (inactive)"},
      {"target": "RAB6D (UniProt Q53S08)", "sequence (Q53S08 whole entry, looked up)": "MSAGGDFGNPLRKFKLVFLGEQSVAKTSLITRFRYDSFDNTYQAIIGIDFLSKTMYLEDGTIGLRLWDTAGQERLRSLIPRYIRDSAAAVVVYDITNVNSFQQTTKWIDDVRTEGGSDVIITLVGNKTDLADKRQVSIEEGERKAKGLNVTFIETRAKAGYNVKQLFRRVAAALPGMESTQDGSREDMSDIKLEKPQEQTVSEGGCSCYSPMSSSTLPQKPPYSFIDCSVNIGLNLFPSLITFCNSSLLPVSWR", "log2 fold change": "0.009 (inactive)"},
      {"target": "RHAG (UniProt Q02094)", "sequence (Q02094 whole entry, looked up)": "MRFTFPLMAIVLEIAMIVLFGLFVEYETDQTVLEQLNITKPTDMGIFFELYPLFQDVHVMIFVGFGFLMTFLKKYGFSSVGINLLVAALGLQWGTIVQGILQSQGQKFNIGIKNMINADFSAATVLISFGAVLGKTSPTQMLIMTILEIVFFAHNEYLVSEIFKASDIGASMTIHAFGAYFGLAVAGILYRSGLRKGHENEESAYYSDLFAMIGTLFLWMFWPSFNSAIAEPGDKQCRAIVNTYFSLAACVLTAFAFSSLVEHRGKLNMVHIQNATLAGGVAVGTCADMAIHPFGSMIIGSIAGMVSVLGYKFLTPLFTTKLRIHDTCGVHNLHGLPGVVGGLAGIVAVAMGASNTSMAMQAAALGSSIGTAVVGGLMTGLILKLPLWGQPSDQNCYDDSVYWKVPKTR", "log2 fold change": "0.008 (inactive)"},
      {"target": "RIPK1 (UniProt Q13546)", "log2 fold change": "-0.02 (inactive)"},
      {"target": "RMC1 (UniProt Q96DM3)", "log2 fold change": "0.005 (inactive)"},
      {"target": "RAB21 (UniProt Q9UL25)", "log2 fold change": "-0.002 (inactive)"},
      {"target": "RABEPK (UniProt Q7Z6M1)", "log2 fold change": "0.001 (inactive)"},
      {"target": "SCO1 (UniProt O75880)", "log2 fold change": "-0.065 (inactive)"},
      {"target": "RINT1 (UniProt Q6NUQ1)", "log2 fold change": "0.012 (inactive)"},
      {"target": "RDH14 (UniProt Q9HBH5)", "log2 fold change": "0.032 (inactive)"},
      {"target": "RPL31 (UniProt P62899)", "log2 fold change": "-0.021 (inactive)"},
      {"target": "RAF1 isoform 2 (UniProt P04049)", "log2 fold change": "0 (inactive)"},
      {"target": "RDX (UniProt P35241)", "log2 fold change": "-0.002 (inactive)"},
      {"target": "RPS4X (UniProt P62701)", "log2 fold change": "-0.001 (inactive)"},
      {"target": "RIC1 (UniProt Q4ADV7)", "log2 fold change": "0.027 (inactive)"},
      {"target": "RRM1 (UniProt P23921)", "sequence (P23921 whole entry, looked up)": "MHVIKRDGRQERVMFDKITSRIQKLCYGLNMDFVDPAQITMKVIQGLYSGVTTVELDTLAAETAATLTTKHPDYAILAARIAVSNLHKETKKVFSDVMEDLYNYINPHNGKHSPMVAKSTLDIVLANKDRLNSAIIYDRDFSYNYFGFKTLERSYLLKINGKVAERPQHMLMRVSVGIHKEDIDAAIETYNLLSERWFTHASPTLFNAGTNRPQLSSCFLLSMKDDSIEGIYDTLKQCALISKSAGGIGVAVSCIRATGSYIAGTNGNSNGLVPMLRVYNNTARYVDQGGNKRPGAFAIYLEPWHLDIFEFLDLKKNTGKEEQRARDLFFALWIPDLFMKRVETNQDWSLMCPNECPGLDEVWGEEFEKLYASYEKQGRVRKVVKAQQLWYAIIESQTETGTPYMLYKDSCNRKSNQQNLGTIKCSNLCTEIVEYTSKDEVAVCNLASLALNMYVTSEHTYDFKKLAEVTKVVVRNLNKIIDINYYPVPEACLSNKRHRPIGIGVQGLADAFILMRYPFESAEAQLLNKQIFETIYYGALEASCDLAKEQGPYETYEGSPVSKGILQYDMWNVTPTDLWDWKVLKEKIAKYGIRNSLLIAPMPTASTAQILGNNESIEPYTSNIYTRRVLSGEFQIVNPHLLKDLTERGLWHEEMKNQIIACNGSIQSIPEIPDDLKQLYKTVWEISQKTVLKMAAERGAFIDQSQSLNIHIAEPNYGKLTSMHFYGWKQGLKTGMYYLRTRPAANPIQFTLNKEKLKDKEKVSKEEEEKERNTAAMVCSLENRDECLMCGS", "log2 fold change": "0.024 (inactive)"},
      {"target": "RNF123 (UniProt Q5XPI4)", "log2 fold change": "-0.016 (inactive)"},
      {"target": "RNF181 (UniProt Q9P0P0)", "log2 fold change": "0 (inactive)"},
      {"target": "RNF213, A0A0A0MTC1", "log2 fold change": "0.042 (inactive)"},
      {"target": "RNF168 (UniProt Q8IYW5)", "sequence (Q8IYW5 whole entry, looked up)": "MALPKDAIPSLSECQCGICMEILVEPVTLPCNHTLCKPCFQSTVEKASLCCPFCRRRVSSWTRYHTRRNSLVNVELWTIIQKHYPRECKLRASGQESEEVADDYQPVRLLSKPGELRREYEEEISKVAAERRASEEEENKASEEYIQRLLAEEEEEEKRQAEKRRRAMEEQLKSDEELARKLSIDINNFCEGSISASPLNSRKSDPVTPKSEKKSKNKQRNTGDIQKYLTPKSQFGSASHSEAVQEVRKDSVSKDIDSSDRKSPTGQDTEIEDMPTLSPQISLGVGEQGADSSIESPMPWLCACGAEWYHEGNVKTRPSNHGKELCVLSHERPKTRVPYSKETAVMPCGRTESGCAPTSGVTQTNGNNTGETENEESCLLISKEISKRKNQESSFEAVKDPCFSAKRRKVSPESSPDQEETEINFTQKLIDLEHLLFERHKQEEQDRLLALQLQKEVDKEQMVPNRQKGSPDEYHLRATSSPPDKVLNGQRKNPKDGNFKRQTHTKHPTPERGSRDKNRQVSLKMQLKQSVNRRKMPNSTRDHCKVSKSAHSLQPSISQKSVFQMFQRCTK", "log2 fold change": "-0.04 (inactive)"},
      {"target": "SAR1B (UniProt Q9Y6B6)", "log2 fold change": "-0.065 (inactive)"},
      {"target": "RFC2 (UniProt P35250)", "log2 fold change": "0.048 (inactive)"},
      {"target": "SBF1 isoform 4 (UniProt O95248)", "log2 fold change": "0.054 (inactive)"},
      {"target": "SERINC3 (UniProt Q13530)", "sequence (Q13530 whole entry, looked up)": "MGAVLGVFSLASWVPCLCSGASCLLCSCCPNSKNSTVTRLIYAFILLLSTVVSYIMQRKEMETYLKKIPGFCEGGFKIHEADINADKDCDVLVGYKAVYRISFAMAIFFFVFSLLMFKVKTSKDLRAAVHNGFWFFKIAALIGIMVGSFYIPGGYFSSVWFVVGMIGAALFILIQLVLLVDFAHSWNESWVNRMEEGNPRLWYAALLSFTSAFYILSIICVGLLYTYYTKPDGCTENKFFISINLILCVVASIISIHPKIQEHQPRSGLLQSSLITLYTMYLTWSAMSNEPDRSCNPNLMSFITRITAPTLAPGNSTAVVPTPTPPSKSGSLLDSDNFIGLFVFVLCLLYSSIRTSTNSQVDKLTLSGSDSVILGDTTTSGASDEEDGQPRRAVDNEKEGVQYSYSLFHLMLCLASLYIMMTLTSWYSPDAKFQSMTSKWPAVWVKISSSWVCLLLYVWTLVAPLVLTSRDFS", "log2 fold change": "-0.042 (inactive)"},
      {"target": "RPS29 (UniProt P62273)", "log2 fold change": "-0.068 (inactive)"},
      {"target": "RPS26P11 (UniProt Q5JNZ5)", "log2 fold change": "0.025 (inactive)"},
      {"target": "RFC5 (UniProt P40937)", "sequence (P40937 whole entry, looked up)": "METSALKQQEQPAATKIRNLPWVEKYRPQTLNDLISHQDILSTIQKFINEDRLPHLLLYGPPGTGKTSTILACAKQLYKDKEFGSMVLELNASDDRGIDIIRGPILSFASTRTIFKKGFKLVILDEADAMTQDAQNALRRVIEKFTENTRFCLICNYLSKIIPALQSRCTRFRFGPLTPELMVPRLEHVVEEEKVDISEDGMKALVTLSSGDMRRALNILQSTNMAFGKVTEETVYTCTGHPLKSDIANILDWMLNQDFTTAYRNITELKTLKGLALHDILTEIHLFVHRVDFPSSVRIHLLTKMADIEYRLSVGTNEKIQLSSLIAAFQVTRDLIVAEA", "log2 fold change": "0.025 (inactive)"}
    ]},
    {"compound": "CC1=CC=C(C=C1)SC2=C3C=C(SC3=CN=C2)C(=O)N", "experiment": "log2 fold change, soluble protein after heating vs DMSO (PISA); higher = thermal stabilisation; K562 lysate, 10 uM; active = over 0.2 and 3.5 SD of the protein, either way, in both replicates (recomputed)", "in_short": "as §1", "values": [
      {"target": "SERPINI1 (UniProt Q99574)", "log2 fold change": "-0.054 (inactive)"},
      {"target": "SASS6 (UniProt Q6UVJ0)", "log2 fold change": "-0.021 (inactive)"},
      {"target": "RPS6KB1 (UniProt P23443)", "log2 fold change": "-0.001 (inactive)"},
      {"target": "SAMHD1 (UniProt Q9Y3Z3)", "log2 fold change": "-0.003 (inactive)"},
      {"target": "S100A11 (UniProt P31949)", "log2 fold change": "0.037 (inactive)"},
      {"target": "RTN4IP1 (UniProt Q8WWV3)", "log2 fold change": "-0.033 (inactive)"},
      {"target": "RIOK3 (UniProt O14730)", "log2 fold change": "-0.093 (inactive)"},
      {"target": "RAB6D (UniProt Q53S08)", "log2 fold change": "-0.026 (inactive)"},
      {"target": "RHAG (UniProt Q02094)", "log2 fold change": "-0.003 (inactive)"},
      {"target": "RIPK1 (UniProt Q13546)", "log2 fold change": "0.003 (inactive)"},
      {"target": "RMC1 (UniProt Q96DM3)", "log2 fold change": "0.027 (inactive)"},
      {"target": "RAB21 (UniProt Q9UL25)", "log2 fold change": "0.015 (inactive)"},
      {"target": "RABEPK (UniProt Q7Z6M1)", "log2 fold change": "0 (inactive)"},
      {"target": "SCO1 (UniProt O75880)", "log2 fold change": "-0.023 (inactive)"},
      {"target": "RINT1 (UniProt Q6NUQ1)", "log2 fold change": "0.016 (inactive)"},
      {"target": "RDH14 (UniProt Q9HBH5)", "log2 fold change": "-0.012 (inactive)"},
      {"target": "RPL31 (UniProt P62899)", "log2 fold change": "0.016 (inactive)"},
      {"target": "RAF1 isoform 2 (UniProt P04049)", "log2 fold change": "0.027 (inactive)"},
      {"target": "RDX (UniProt P35241)", "log2 fold change": "-0.004 (inactive)"},
      {"target": "RPS4X (UniProt P62701)", "log2 fold change": "0.034 (inactive)"},
      {"target": "RIC1 (UniProt Q4ADV7)", "log2 fold change": "-0.006 (inactive)"},
      {"target": "RRM1 (UniProt P23921)", "log2 fold change": "0.016 (inactive)"},
      {"target": "RNF123 (UniProt Q5XPI4)", "log2 fold change": "0.022 (inactive)"},
      {"target": "RNF181 (UniProt Q9P0P0)", "log2 fold change": "0.013 (inactive)"},
      {"target": "RNF213, A0A0A0MTC1", "log2 fold change": "0.022 (inactive)"},
      {"target": "RNF168 (UniProt Q8IYW5)", "log2 fold change": "0.011 (inactive)"},
      {"target": "SAR1B (UniProt Q9Y6B6)", "log2 fold change": "0.077 (inactive)"},
      {"target": "RFC2 (UniProt P35250)", "log2 fold change": "-0.001 (inactive)"},
      {"target": "SBF1 isoform 4 (UniProt O95248)", "log2 fold change": "0.079 (inactive)"},
      {"target": "SERINC3 (UniProt Q13530)", "log2 fold change": "-0.011 (inactive)"},
      {"target": "RPS29 (UniProt P62273)", "log2 fold change": "0.058 (inactive)"},
      {"target": "RPS26P11 (UniProt Q5JNZ5)", "log2 fold change": "0.016 (inactive)"},
      {"target": "RFC5 (UniProt P40937)", "log2 fold change": "0.018 (inactive)"}
    ]}
  ]
}
